Measured values published in the supplement of paper PMC10338343.
± gives the standard deviation.

system: MILI (PIWIL2) piRISC loaded with piRNA #1 (26 nt); experiment: pre-steady-state target cleavage rate (min^-1); guide: piRNA #1 5'p-UGAGGUAGUAGGUUGUAUAGUAUCCA; MIWI and MILI are mouse PIWI proteins and EfPiwi is from a freshwater sponge; tags in brackets are library labels; higher = faster piRNA-guided slicing of the target; details: auxiliary factor: 500 nM mouse GTSF1
Summary of the method: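 Active affinity-purified piRISC carrying one synthetic guide (1 nM) was mixed with a transcribed, DNA-blocked target RNA library […] in HEPES–potassium acetate buffer at 33 °C for 0–8 or 0–960 min, with or without 500 nM GTSF1 partner protein. Uncleaved targets were then sequenced and normalised to depth and to weakly complementary targets. Three trials were pooled, and k3 was capped at 0.0001 min^-1. A burst-and-steady-state fit was applied to obtain the pre-steady-state cleavage rate.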
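Also: 1 nM active piRISC with 0.1 nM target library at 33 °C single turnover.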

| Sequence | pre-steady-state target cleavage rate |
| --- | --- |
| GGAGACCUAUCUAUACUACCUAGUACCUCA | 0.0113 ± 0.0036 |
| GGAGACCUAUGAUAUGUACCUACUACCGCA | < 0.0001 |
| GGAGACCUUACUUUACAAGCUACUACCUCA | 0.232 ± 0.013 |
| GGAGACCUAUGUAUAUCAACCUACUACCUCA | 0.00312 ± 0.0027 |
| GGAGACCUAUCUAUACAACCUAAUACCUCA | 0.0234 ± 0.0057 |
| GGAGACCUAUGAAUACAACCUACUUACCUCA | 0.00968 ± 0.0023 |
| GGAGACCUAUGAUAUCAAACUACUACCUCA | 0.00495 ± 0.0026 |
| GGAGACCUAUGUAUAGAAGCUACUACCUCA | 0.0984 ± 0.013 |
| GGAGACCUAUGAUAUCAACCUACAACGUCA | < 0.0001 |
| GGAGACCUUACAUACAACCUACUACCUCA | 0.0259 ± 0.0067 |
| GGAGACGUUACUAUAGAACCUACUACCUCA | 0.154 ± 0.014 |
| GGAGACCUAAGUAUACAACCUACUACGUCA | 0.0129 ± 0.0032 |
| GGAGAGGAUUCAAUACAACCUACUACCUCA | 0.132 ± 0.01 |
| GGAGACCUAUGAUAUCAUCCUACUACCUCA | 0.00256 ± 0.0016 |
| GGAGACGAUACUAUAAACCUACUACCUCA | 0.0257 ± 0.0077 |
| GGAGACCUAUGAUAUCACCUACUACCUCA | 0.00625 ± 0.0026 |
| GGAGACCUAUGAAUACUACCUACAACCUCA | 0.00497 ± 0.0016 |
| GGAGACCUAUGUUUACAACCUUCUACCUCA | 0.00358 ± 0.0029 |
| GGAGACCUAUGAUUACAUCCUACUUCCUCA | 0.00764 ± 0.0027 |
| GGAGACGUUACAAUACAACCUACUACCUCA | 0.163 ± 0.015 |
| GGAGACCUAUGAAUACAAGGUACUACCUCA | 0.00378 ± 0.003 |
| GGAGACCUUACUAUUCUACCUACUACCUCA | 0.124 ± 0.0096 |
| GGAGAGGAUACUAUACAACCUCUACCUCA | 0.0184 ± 0.0033 |
| GGAGACCUAUGUAUACAUCCUACUAGCUCA | 0.0312 ± 0.0078 |
